# System: Perkinsus marinus PRA240
# Assay: ATP content (proliferation) relative to DMSO control; higher = more parasite growth (less inhibition)
# Details: 20 µM; 4 days
# Method: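 Perkinsus marinus PRA240 trophozoites (2-5x10^6 cells/ml, 100 µl, 96-well) were exposed once to MMV Malaria Box compounds at 20 µM (0.1% DMSO) in triplicate. ATP content (ATPlite bioluminescence) was read at day 4 post-exposure and normalised to DMSO + cells control wells (100% activity). Compounds were identified by joining plate and well to the Malaria Box list.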
row,SMILES,ATP content
1,COc1cccc(-c2nn(C)c3sc(C(=O)NCCN4CCN(c5ccccc5F)CC4)cc23)c1,89.7%
2,c1ccc(-c2ccc(-c3nc4ccccc4[nH]3)cc2)cc1,16.5%
3,O=C(NNc1cc(N2CCCC2)nc(N2CCCC2)n1)c1ccccc1,101%
4,COc1ccc(C2NCCc3c2[nH]c2ccccc32)cc1CN1CCN(c2ccc(F)cc2)CC1 (stereo not drawn),171%
5,CCn1c2c(c(=N)c3c1CCC3)CCCC2,96.7%
6,CC(C)(C)c1ccc2c(c1)CN(Cc1ccc(Cl)cc1)CO2,107%
7,COc1ccc(OC)c(C2C3=C(CC(C)(C)CC3=O)N(c3ccc(Cl)c(Cl)c3)C3=C2C(=O)CC(C)(C)C3)c1,161%
8,COc1ccc2nc(C)cc(Nc3cccc(O)c3)c2c1,109%
9,CCCCOc1ccc(C(=O)Nc2cc(C)on2)cc1,61.2%
10,CCCCCCc1cc2cc(-c3nc4ccccc4[nH]3)c(=Nc3ccccc3C)oc2cc1O,121%
11,O=C(NC1CCN(Cc2ccccc2)CC1)c1cc(-c2ccncc2)nc2ccc(Cl)cc12,172%
12,CCOC(=O)C1=C(C)N=c2sc(=Cc3cc(Cl)ccc3O)c(=O)n2C1c1ccc(OC)cc1 (stereo not drawn),61.6%
13,CCOc1ccc(CCNC(=O)c2cccs2)cc1OCC,67.6%
14,CCOc1cc(Cl)c(C(C)NC(=O)c2cccc(OC)c2)cc1OCC (stereo not drawn),85.3%
15,Cc1c(C)n(Cc2ccc(F)cc2)c2ccc(C(=O)NCc3ccco3)cc12,111%
16,CC(Oc1ccc(NC(=O)c2cccs2)cc1)C(=O)c1ccc(Cl)cc1 (stereo not drawn),55.4%
17,Cc1ccc(CN2CCC(C(=O)Nc3ccc(-c4cc5ccccc5[nH]4)cc3)CC2)o1,83.4%
18,O=C1c2ccc3c4c(ccc(c24)C(=O)N1CCCCO)C(=O)N(CCCCO)C3=O,50.5%

# From the supplement of paper PMC4206467
